Here are results for 8 compounds from PubChem BioAssay (Tox21).

A number with no mark means an inactive call. Records with an inconclusive call do not appear. The source made the active and inactive calls. Unless noted, the call rests on the fitted dose curve.

Assay [1] can be described thus: Nuclear factor erythroid 2-related factor 2/antioxidant responsive element (Nrf2/ARE) small molecule agonists: qHTS cell viability counter screen in human keratinocytes (AID 1919968; active means well fitted curve in the direction sought with a large enough effect in the repeat runs; an effect the other way counts as inactive or inconclusive; further: nearly all actives have a fitted effect of over 55% in size). An outline of the steps:
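In human HaCaT keratinocytes stably expressing an ARE-driven luciferase, compound exposure lasted 23 h at 37 C under 5% CO2. Viable cells are quantified with a protease-based fluorogenic reagent (CellTiter-Fluor) read 1 h after addition.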
In general terms: qHTS replaces the single test concentration by a dilution series.

Assay [2] in a line: Nuclear factor erythroid 2-related factor 2/antioxidant responsive element (Nrf2/ARE) small molecule agonists: luciferase reporter gene qHTS assay in human keratinocytes (AID 1919969). Further: nearly all actives have a fitted effect of over 35% in size. Background: A reporter such as luciferase makes a cellular process visible.
Assay [3] has as its target Gonadotropin-releasing hormone receptor (Homo sapiens) (UniProt P30968). Put plainly: Human gonadotropin-releasing hormone receptor (GnRHR) small molecule agonists, calcium flux assay in GnRHR-HEK293 cells (AID 1920063). Further: nearly all actives have a fitted effect of over 35% in size. The method, boiled down: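 Intracellular calcium rise is the read-out: engineered human GnRHR HEK293 cells, dye-loaded, are exposed to DMSO-dissolved compounds and fluorescence at Ex/Em 480/540 is tracked for 3 min.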
Background: Calcium assays in cells follow changes in intracellular calcium, usually with a dye or a luminescent sensor.

Assay [4] addresses KiSS-1 receptor (Homo sapiens) (UniProt Q969F8). The assay can be described thus: Human kisspeptin (KISS1R) small molecule agonists, calcium flux assay in KISS1R-HEK293 cells (AID 1920064; active means well fitted curve in the direction sought with a large enough effect in the repeat runs; an effect the other way counts as inactive or inconclusive). An outline of the steps: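 Concentration-response testing used 15 concentrations in triplicate on human KISS1R-expressing HEK293 cells. Calcium-dependent fluorescence (Ex/Em 480/540) was followed kinetically for 3 min after compound transfer.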

A short description of assay [5]: G protein-coupled receptor (GPCR) small molecule agonists, calcium flux assay: HEK293 wild type cell line counter screen (AID 1920065). An outline of the steps:
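Fluorescence intensity signals activation. After overnight (18 h) culture and a 1 h calcium dye load at 37 C, compounds are added by pin tool and the plate read at 480/540 nm for 3 min in 1 s steps.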

Assay [6] in a line: p53 small molecule agonists, cell-based qHTS assay with human liver microsomes: qHTS cell viability counter screen (AID 1963579). Further: nearly all actives have a fitted effect of over 45% in size. An outline of the steps: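 Metabolic activation used human liver microsomes and NADPH, both 0.5 mg/mL final, over 16 hours at 37 C on p53RE-bla cells (4,000/well). Cytotoxicity measured by CellTiter-Glo luminescence, 30 min at room temperature.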
Assay [7] in a line: p53 small molecule agonists, cell-based qHTS assay (AID 1963582; active means well fitted activation curve with a large enough effect in the signal ratio in the repeat runs, not every such curve was filed as active; the % refers to the signal ratio). The method, boiled down: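 After plating, p53RE-bla cells sat 5 h in the incubator; compounds or DMSO vehicle were pinned in; a 16 h incubation at 37 C followed; FRET substrate was added and, 2 h later at RT, fluorescence was measured.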
Assay [8] addresses 5-hydroxytryptamine receptor 2A (Homo sapiens) (UniProt P28223). Put plainly: 5-hydroxytryptamine receptor 2A (HTR2A) small molecule antagonists, cell-based qHTS assay (AID 1963586). Further: nearly all actives have a fitted effect of over 45% in size. Further: potency means the concentration at half of the fitted maximal effect. An outline of the steps: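 CHO cells stably expressing human HTR2A were plated for 18 h at 37 C, then loaded with calcium dye for 1 h. Compounds were preincubated 5 min at room temperature before DOI (4 nM solution) was added. Kinetic fluorescence was read for 3 min.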

Assay [9] has the same target. Put plainly: 5-hydroxytryptamine receptor 2A (HTR2A) small molecule agonists, cell-based qHTS assay (AID 1963587). Further: nearly all actives have a fitted effect of over 30% in size. An outline of the steps: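 HTR2A-CHO cells, plated 18 h at 37 C/5% CO2, dye-loaded 1 h at 37 C; compounds in DMSO added by pin tool (agonist mode). Intracellular calcium flux read as kinetic fluorescence on FDSS over 2 min at 1 s intervals.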
In assay [10] the target is Muscarinic acetylcholine receptor M1 (Homo sapiens) (UniProt P11229). Put plainly: Cholinergic receptor muscarinic 1 (CHRM1) small molecule antagonists, cell-based qHTS assay (AID 1963588). Further: nearly all actives have a fitted effect of over 40% in size. Further: potency means the concentration at half of the fitted maximal effect. The method, boiled down: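 Compounds were tested at 15 concentrations in three independent runs. Dye-loaded CHRM1-CHO cells were exposed 5 min at room temperature before stimulation by acetylcholine added at 50nM. Intracellular calcium was read kinetically on FDSS for 3 min.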
Muscarinic acetylcholine receptor M1 (Homo sapiens), sequence (P11229 whole entry, looked up): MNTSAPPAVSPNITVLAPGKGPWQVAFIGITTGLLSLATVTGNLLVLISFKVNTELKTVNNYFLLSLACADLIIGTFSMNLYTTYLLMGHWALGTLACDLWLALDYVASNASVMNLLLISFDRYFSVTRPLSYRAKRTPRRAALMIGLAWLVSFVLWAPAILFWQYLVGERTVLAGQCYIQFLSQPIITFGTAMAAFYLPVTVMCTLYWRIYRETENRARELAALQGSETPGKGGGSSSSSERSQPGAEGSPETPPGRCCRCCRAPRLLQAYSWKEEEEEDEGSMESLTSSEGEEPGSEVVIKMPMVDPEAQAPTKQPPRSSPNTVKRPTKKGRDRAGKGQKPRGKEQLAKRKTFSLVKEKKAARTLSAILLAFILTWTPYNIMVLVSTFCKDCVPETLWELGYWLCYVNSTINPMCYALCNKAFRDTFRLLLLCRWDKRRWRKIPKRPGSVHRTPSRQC

Assay [11] shares this target. Put plainly: Cholinergic receptor muscarinic 1 (CHRM1) small molecule agonists, cell-based qHTS assay (AID 1963589). Further: nearly all actives have a fitted effect of over 35% in size. An outline of the steps: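 Fluorescent calcium dye reports M1 activation in stably transfected CHO cells. Compounds, 15 concentrations, added after 1 h dye loading at 37 C; kinetic reading at 1 sec intervals.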
A short description of assay [12]: cAMP Responsive Elements (CRE) small molecule agonists, cell-based qHTS assay (AID 1963590). The method, boiled down:
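Compound exposure lasted 3 h at 37 C/5% CO2 in CRE-bla HEK 293T cells grown in assay medium with 10% dialyzed FBS and 25 mM HEPES. Reporter signal came from LiveBLAzer B/G FRET substrate, 2 h, room temperature.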

Assay [13] in a line: cAMP Responsive Elements (CRE) small molecule antagonists, cell-based qHTS assay (AID 1963591; active means well fitted inhibition curve with a large enough effect in the signal ratio in the repeat runs, not every such curve was filed as active; the % refers to the signal ratio). An outline of the steps:
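Stimulation used NKH477 at a final 0.25 uM for 3 h in compound-treated CRE-bla HEK293T cells, seeded 18 h beforehand. Reporter activity was measured with LiveBLAzer B/G FRET substrate after 2 h at room temperature.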

Assay [14] concerns the target Beta-2 adrenergic receptor (Homo sapiens) (UniProt P07550). The assay can be described thus: Adrenergic beta2 receptor (ADRB2) small molecule antagonists, cell-based qHTS assay (AID 1963592). Further: series mostly up to about 92 µM; nearly all actives have a fitted effect of over 50% in size. The method, boiled down:
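Assay format: CHO-ADRB2 cells, 18-20hr seeding at 37C/5% CO2, then compound plus 1nM isoproterenol agonist mix for 0.5hr RT. Homogeneous time-resolved fluorescence cAMP detection after 1hr, expressed as 665/615 nm ratio.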

Assay [15] has as its target D(2) dopamine receptor (Homo sapiens) (UniProt P14416). Put plainly: Dopamine D2 receptor (DRD2) small molecule antagonists, cell-based qHTS assay (AID 1963595; active means well fitted inhibition curve with a large enough effect in the signal ratio in the repeat runs, with a control signal flat; the % refers to the signal ratio; further: potency means the concentration at half of the fitted maximal effect). An outline of the steps: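 Antagonist mode in DRD2-HEK293 cells: after compound addition with 0.1 mM Ro20-1724, cells received quinpirole (12 nM) and NKH477 (200 nM) for 30 min at room temperature; HTRF cAMP read after 1 h detection.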

Assay [16] can be described thus: p53 small molecule agonists, cell-based qHTS assay with rat liver microsomes: qHTS cell viability counter screen (AID 1963580). Further: nearly all actives have a fitted effect of over 45% in size. An outline of the steps: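 Counter screen for cytotoxicity under metabolic activation: rat liver microsomes and NADPH, 0.5 mg/mL final each, added with compounds to p53RE-bla HCT-116 cells; 16 h at 37 C, then ATP luminescence read.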
A short description of assay [17]: p53 small molecule agonists, cell-based qHTS assay: qHTS cell viability counter screen (AID 1963581). Further: nearly all actives have a fitted effect of over 45% in size. The method, boiled down:
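Luminescence from CellTiter-Glo, reflecting ATP content, serves as the cytotoxicity measure; it is taken after the 2 h reporter substrate step in HCT-116 p53RE-bla cells dosed for 16 h at 37 C.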

In assay [18] the target is D(2) dopamine receptor (Homo sapiens) (UniProt P14416). The assay can be described thus: Dopamine D2 receptor (DRD2) small molecule agonists, cell-based qHTS assay (AID 1963594). Further: nearly all actives have a fitted effect of over 35% in size. The method, boiled down: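 HEK293 cells stably expressing DRD2 were cultured 24 h at 37 C, then given Ro20-1724 (0.1 mM final) and compounds for 10 min at room temperature. NKH477 (200nM) was then added for 30 min. cAMP was read by HTRF.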
D(2) dopamine receptor (Homo sapiens), sequence (P14416 whole entry, looked up): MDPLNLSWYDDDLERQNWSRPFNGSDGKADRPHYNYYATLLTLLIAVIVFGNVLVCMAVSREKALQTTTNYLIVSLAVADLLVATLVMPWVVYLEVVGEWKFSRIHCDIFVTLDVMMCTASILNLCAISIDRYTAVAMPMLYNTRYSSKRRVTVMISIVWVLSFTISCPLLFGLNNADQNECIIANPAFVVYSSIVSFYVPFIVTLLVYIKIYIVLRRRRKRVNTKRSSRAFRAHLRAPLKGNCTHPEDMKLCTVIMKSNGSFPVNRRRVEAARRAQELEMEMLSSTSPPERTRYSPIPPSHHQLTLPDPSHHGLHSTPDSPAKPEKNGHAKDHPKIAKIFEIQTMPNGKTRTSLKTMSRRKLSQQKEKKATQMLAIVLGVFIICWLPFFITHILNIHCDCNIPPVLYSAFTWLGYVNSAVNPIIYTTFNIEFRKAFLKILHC

Assay [19] concerns the target Beta-2 adrenergic receptor (Homo sapiens) (UniProt P07550). Put plainly: Adrenergic beta2 receptor (ADRB2) small molecule agonists, cell-based qHTS assay (AID 1963593).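 Further: CHO cells stably overexpressing human ADRB2.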 An outline of the steps: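 CHO cells stably over-expressing ADRB2 were plated overnight at 37C, then dosed with compounds plus a stimulation mix containing 100uM IBMX and 25uM Ro-20-1724 for 0.5hr at room temperature. cAMP was measured by HTRF competition, 1hr.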

KiSS-1 receptor (Homo sapiens), sequence (Q969F8 whole entry, looked up): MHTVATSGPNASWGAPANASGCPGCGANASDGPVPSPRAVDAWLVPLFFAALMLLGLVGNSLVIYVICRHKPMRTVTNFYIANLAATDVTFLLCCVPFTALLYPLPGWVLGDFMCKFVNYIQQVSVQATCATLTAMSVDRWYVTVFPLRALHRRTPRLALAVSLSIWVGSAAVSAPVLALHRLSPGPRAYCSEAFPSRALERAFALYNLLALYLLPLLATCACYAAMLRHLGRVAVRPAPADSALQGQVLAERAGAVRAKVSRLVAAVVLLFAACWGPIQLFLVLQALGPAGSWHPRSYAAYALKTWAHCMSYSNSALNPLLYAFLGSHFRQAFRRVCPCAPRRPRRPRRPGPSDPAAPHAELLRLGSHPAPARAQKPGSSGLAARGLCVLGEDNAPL
Beta-2 adrenergic receptor (Homo sapiens), sequence (P07550 whole entry, looked up): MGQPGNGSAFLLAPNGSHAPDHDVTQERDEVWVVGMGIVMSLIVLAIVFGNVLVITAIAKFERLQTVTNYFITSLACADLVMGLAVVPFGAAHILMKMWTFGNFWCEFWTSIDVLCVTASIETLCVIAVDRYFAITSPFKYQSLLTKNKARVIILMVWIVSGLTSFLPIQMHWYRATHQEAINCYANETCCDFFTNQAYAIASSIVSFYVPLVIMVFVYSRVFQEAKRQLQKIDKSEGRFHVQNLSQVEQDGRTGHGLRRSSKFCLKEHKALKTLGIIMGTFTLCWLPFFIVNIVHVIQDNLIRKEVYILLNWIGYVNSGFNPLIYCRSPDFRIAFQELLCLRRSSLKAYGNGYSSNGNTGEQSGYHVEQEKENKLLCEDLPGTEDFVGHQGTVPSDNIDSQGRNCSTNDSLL
5-hydroxytryptamine receptor 2A (Homo sapiens), sequence (P28223 whole entry, looked up): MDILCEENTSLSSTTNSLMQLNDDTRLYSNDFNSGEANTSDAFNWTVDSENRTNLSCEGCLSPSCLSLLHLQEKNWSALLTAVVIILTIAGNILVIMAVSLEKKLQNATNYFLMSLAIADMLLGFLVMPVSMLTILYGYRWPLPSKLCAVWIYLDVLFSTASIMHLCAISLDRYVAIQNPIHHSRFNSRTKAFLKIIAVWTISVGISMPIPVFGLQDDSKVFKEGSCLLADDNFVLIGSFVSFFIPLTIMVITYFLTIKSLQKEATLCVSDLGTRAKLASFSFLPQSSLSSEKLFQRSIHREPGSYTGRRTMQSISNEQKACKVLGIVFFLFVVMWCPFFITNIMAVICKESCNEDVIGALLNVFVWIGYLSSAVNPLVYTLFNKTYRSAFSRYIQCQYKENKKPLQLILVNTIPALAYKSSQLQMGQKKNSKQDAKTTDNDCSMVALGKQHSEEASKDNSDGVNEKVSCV
Gonadotropin-releasing hormone receptor (Homo sapiens), sequence (P30968 whole entry, looked up): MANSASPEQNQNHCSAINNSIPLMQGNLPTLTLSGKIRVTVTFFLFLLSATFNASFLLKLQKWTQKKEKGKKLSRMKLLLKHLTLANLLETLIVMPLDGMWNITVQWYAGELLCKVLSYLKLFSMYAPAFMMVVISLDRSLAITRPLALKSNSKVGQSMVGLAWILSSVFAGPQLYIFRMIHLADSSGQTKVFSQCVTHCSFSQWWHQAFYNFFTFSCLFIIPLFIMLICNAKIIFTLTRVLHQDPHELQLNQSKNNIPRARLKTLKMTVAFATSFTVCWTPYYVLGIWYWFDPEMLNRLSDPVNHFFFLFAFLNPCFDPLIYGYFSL

On to `CC(=O)c1ccc2c(c1)N(CCCN(C)C)c1ccccc1S2`, for which the Potency entry in [1], in assay [2], in assay [3], in [4], in assay [5] and in assay [6] was “inactive” in each case. Besides, the Potency result in [7], in assay [9], in assay [11], in assay [12], in assay [13] and in [14] was “inactive” each time. Further, the Potency in [8] was 0.0259 µM (active); in assay [10] it was 0.41 µM (active); in assay [15] it was 1.68 µM (active).
As to `Nc1nc(-c2ccccc2)cs1`, the Potency result in assay [1], in [2], in [3], in assay [4], in assay [5] and in assay [16] was “inactive” in each case. Besides, the Potency entry in assay [17], in [9], in assay [10], in assay [11], in assay [12] and in assay [14] was “inactive” in each case. Further, the Potency entry in assay [18] and in assay [15] was “inactive” throughout.
For the compound `O=C(c1ccccc1)c1ccc(O)cc1`, the Potency entry in assay [1], in assay [2], in [3], in assay [4], in [5] and in [16] was “inactive” throughout. In addition, the Potency entry in assay [17], in assay [8], in assay [9], in assay [10], in [11] and in assay [13] was “inactive” each time. Moreover, the Potency result in [14], in assay [18] and in assay [15] was “inactive” throughout.
With `CCC1(C)CC(=O)NC1=O` (stereo not drawn), the Potency result in assay [1], in [2], in assay [3], in assay [4], in assay [5] and in assay [6] was “inactive” each time. Further, the Potency result in assay [17], in [12], in [13], in assay [14], in assay [19] and in [18] was “inactive” each time. Moreover, the Potency result in [15] is “inactive”.
Turning to `O=C1CC[C@@H](C(=O)O)N1`, the Potency result in assay [1], in assay [2], in [3], in assay [4], in assay [5] and in [16] was “inactive” each time. The Potency result in [17], in [8], in assay [9], in assay [10], in assay [12] and in assay [13] was “inactive” throughout. Further, the Potency entry in [14], in [19] and in assay [15] was “inactive” each time.
Take `CC(=O)Oc1cccc(C)c1`: the Potency result in assay [1], in assay [2], in assay [3], in assay [4], in [5] and in [16] was “inactive” in each case. Moreover, the Potency result in assay [17], in assay [7], in assay [8], in assay [9], in assay [10] and in [11] was “inactive” throughout. The Potency result in assay [12], in assay [13], in assay [14], in assay [19], in assay [18] and in assay [15] was “inactive” throughout.
Consider `CC(C)c1ccccc1N`, for which the Potency entry in assay [1], in assay [2], in assay [3], in [4], in assay [5] and in [16] was “inactive” throughout. Also, the Potency entry in assay [17], in assay [8], in [9], in assay [10], in assay [11] and in [13] was “inactive” in each case. For the same compound, the Potency entry in [14], in [19], in assay [18] and in assay [15] was “inactive” each time.
Turning to `COc1cc(C(C)=O)ccc1OCCCN1CCC(c2noc3cc(F)ccc23)CC1`, the Potency result in assay [1], in [2], in assay [3], in [4], in assay [5] and in assay [16] was “inactive” each time. Besides, the Potency entry in assay [17], in assay [9], in assay [11], in assay [13] and in [18] was “inactive” each time. For the same compound, in [10], the Potency was 3.65 µM (active).
